Drawing on PubChem BioAssay (Tox21), this text covers Potency and viability change, negative = cytotoxic for 40 molecules.

Records with an inconclusive call do not appear. Where a call stands in place of a potency, no number is given. The source made the active and inactive calls. Calls come from the whole dose curve; as a rule, active = well fitted cell-killing curve with a large enough effect in the repeat runs; inconclusive = weak or mixed curves; inactive = flat fitted curve, though single readings scatter.
Potency is the fitted concentration of half-maximal effect.

This assay is described as follows: qHTS assay to identify small molecule antagonists of the estrogen related receptor (ERR) signaling pathway from Tox21 library - cell viability counter screen (AID 1224834). Note: nearly all actives have a fitted effect of over 30% in size. The conditions noted are these: ERR reporter cells viability, CellTiter-Fluor, 17.5 h; series mostly up to 92.4 µM. An excerpt: National Center for Advancing Translational Sciences [NCATS]
NIH Chemical Genomics Center [NCGC]
U.S. Environmental Protection Agency [EPA]
National Institutes of Environmental Health Sciences [NIEHS]
National Toxicology Program [NTP]
U.S. Food and Drug Administration [FDA]
Estrogen related receptors (ERRs), the first orphan nuclear receptors discovered, play an important role in the control of cellular energy metabolism. ERRs are required for high-energy production in response to the environmental challenges. ERR-alpha was also identified as an adverse marker for breast cancer progression; ERR-alpha-positive tumors have a poor prognosis. To screen and to identify environmental compounds that perturb the ERR signaling pathways could provide valuable information for potential therapeutic or preventive measures in the treatment of metabolic disease. To differentiate true ERR antagonists or agonist from cytotoxic substances, the assay is multiplexed with cell viability assay.
Tox21 Assay Protocol Summary:
The ERR cells were dispensed at 2,000 cells/5 ul/well in 1536-well white plates using a Multidrop dispenser. After the assay plates were incubated at a 37 C/5% CO2 incubator for 6 hours, 23 nL of compounds dissolved in DMSO, positive and negative controls or DMSO only was transferred to the assay plate by a pin tool. The plates were incubated at 37 C for 17.5 hours. 1 ul/well of CellTiter-Fluor reagent was added into the assay plates using a Flying Reagent Dispenser. After 30-minute incubation at 37 C/5% CO2, the fluorescence intensity in the plates was measured using a ViewLux plate reader.
On the technique in general: In qHTS, concentration-response curves come from the screen itself.
Take `C(=C/c1ccccc1)/c1ccccc1`: the Potency entry is “inactive”.
Consider `CC(=O)OC1CCCCC1`, for which the Potency entry was “inactive”.
`CC(C(O)c1ccccc1)N(C)CCOC(c1ccccc1)c1ccccc1` (stereo not given): the Potency is 29.8 µM (active).
`CC(C)(c1cc(Br)c(O)c(Br)c1)c1cc(Br)c(O)c(Br)c1`: the Potency entry was “inactive”.
Same read-out and setting: as for `Cc1cnccn1`, the entry is “inactive”.
On to `CCCCCCCC/C=C\CCCCCCCC(=O)OCCOC(=O)CCCCCCC/C=C\CCCCCCCC`, for which the Potency entry is “inactive”.
`O=C1NCCN1CCN1CCC(c2cn(-c3ccc(F)cc3)c3ccc(Cl)cc23)CC1`: the Potency was 26.6 µM (active).
Same read-out and setting: as for `CCN(CC)CCSC(=O)C(c1ccccc1)c1ccccc1`, the entry is “inactive”.
With `CC(C)=CC1CC(C)CCO1` (stereo not given), the Potency result was “inactive”.
As to `CCc1cccc(CC)c1N(COC)C(=O)CS(=O)(=O)O`, the Potency result was “inactive”.
For `Cc1cc(=O)[nH]c(=O)[nH]1`, the Potency entry is “inactive”.
In the case of `O=S(=O)(O)c1cc(S(=O)(=O)O)c2ccc3c(S(=O)(=O)O)cc(S(=O)(=O)O)c4ccc1c2c43`, the viability change, negative = cytotoxic is 4.03% [at 19 µM] (inactive).
For `CCc1cccc(C)c1`, the Potency entry is “inactive”.
Regarding `COC(=O)C1=C(C)NC(C)=C(C(=O)OCCCN2CCC(c3ccccc3)(c3ccccc3)CC2)C1c1cccc([N+](=O)[O-])c1` (stereo not given), the Potency was 21.1 µM (active).
For `Clc1ccccc1CN1CCc2sccc2C1`, the Potency entry is “inactive”.
`CCCCCCCC(OC)OC`: the Potency entry was “inactive”.
Turning to `CCc1cccc(CC)c1NC(=O)C(=O)O`, the Potency entry was “inactive”.
In the case of `C=CC(C)C#N` (stereo not given), the Potency entry was “inactive”.
Take `CN(C)CCCN1c2ccccc2Sc2ccc(C(F)(F)F)cc21`: the Potency is 29.8 µM (active).
With `CCCCCCCCCC(=O)N(C)C`, the Potency result is “inactive”.
Same read-out and setting: for `CSc1c(Cl)c(Cl)c(Cl)c(Cl)c1Cl` the value was “inactive”; for `C=CC(C)(CCC=C(C)C)OC(=O)/C=C/c1ccccc1` (stereo not given), “inactive”.
The same measure, in the same setting: as for `C#CC(O)CCC` (stereo not given), the entry is “inactive”; as for `Cc1ccc(-n2[nH]c(C)c(N=Nc3cccc(-c4cccc(C(=O)O)c4)c3O)c2=O)cc1C`, 29.8 µM (active); as for `COCC(=O)O[C@]1(CCN(C)CCCc2nc3ccccc3[nH]2)CCc2cc(F)ccc2[C@@H]1C(C)C`, 26.6 µM (active).
Still for that read-out and setting: as for `CCc1ccc(C)nc1`, the entry is “inactive”; as for `Cn1cnc2ncnc(N)c21`, “inactive”.
In the case of `CCCOc1sc(C(=O)N2CCC(c3cc(CN)ccc3F)CC2)c(C)c1Br`, the Potency is 49.9 µM (active).
Same read-out and setting: as for `CC(C)c1ccccc1N`, the entry is “inactive”; as for `CO[Si](CCCNCCNCCN)(OC)OC`, “inactive”.
On the same count and under the same terms, for `NCCCC(O)(P(=O)(O)O)P(=O)(O)O` the value was “inactive”; for `CN1CN(C)CN(C)C1`, “inactive”.
`CCCCCCCOC(=O)c1ccccc1C(=O)OCCCCCCC`: the Potency entry is “inactive”.
Same read-out and setting: for `CCC(C)c1ccccc1` (stereo not given) the value was “inactive”; for `CN(Cc1cc(Br)cc(Br)c1N)C1CCCCC1`, “inactive”; for `CC(C)(C)c1n[nH]c(=O)n(N)c1=O`, “inactive”.
Take `CCC(=O)OCCc1ccccc1`: the Potency result is “inactive”.
Still for that read-out and setting: as for `NC1(c2ccc(-c3nc4ccn5c(=O)[nH]nc5c4cc3-c3ccccc3)cc2)CCC1`, the figure is 13.3 µM (active).
With `NC(=O)C(=O)N/N=C/c1ccc([N+](=O)[O-])o1`, the Potency result was “inactive”.
The same measure, in the same setting: as for `CCCCCCOc1cc(C)c(O)c(C)c1C`, the figure is 61.9 µM (active).
